Active and inactive are the calls of the source. Rule for the calls: active = hit-call score of the fitted dose curve at least 0.9, where 1 is the maximum; inactive = score below 0.9.
Test: ATG_GLI_CIS: Attagene CIS-FACTORIAL HepG2 Assay for human Zinc Finger Protein GLI1 (AID 2282945)
Settings: HepG2, Attagene cis-factorial reporter mRNA, GLI element; actives raise or lower the signal
Description: ATG_CIS is a cell-based, multiplexed-readout assay that uses HepG2, a human liver cell line, with measurements taken at 24 hours after chemical dosing in a 24-well plate.ATG_GLI_CIS is one of 52 assay component(s) measured or calculated from the ATG_CIS assay. It is designed to make measurements of mRNA induction, a form of inducible reporter, as detected with fluorescence intensity signals by Reverse transcription polymerase chain reaction (RT-PCR) and Capillary electrophoresis technology.Data from the assay component ATG_GLI_CIS was analyzed into 1 assay endpoint. This assay endpoint, ATG_GLI_CIS, was analyzed with bidirectional fitting relative to DMSO as the negative control and baseline of activity. Using a type of inducible reporter, measures of mRNA for gain or loss-of-signal activity can be used to understand the reporter gene at the transcription factor-level as they relate to the gene GLI1. Furthermore, this assay endpoint can be referred to as a primary readout, because this assay has produced multiple assay endpoints where this one serves a reporter gene function. To generalize the intended target to other relatable targets, this assay endpoint is annotated to the dna binding intended target family, where the subfamily is zinc finger.
Human liver HepG2 cells are transiently transfected with multiple reporter transcription units (MRTUs) in 6-well plates using FuGene 6 reagent (Roche; 3 ml FuGene/1 mg DNA). The MRTU constructs are regulated by a cis-regulating element (promoter). […] A major difference between the CIS and TRANS system is that in CIS activities of endogenous TFs are measured, whereas the TRANS assay evaluates changes in activities of exogenous, chimeric NR-Gal4 proteins. […] At the end of 24 hour incubation, total RNA was isolated using TriZol reagent (Invitrogen). The isolated RNA is then reverse-transcribed using oligo(dT) primer and Mo-MLV reverse transcriptase (Invitrogen) with DNAse I (Ambion) treatment for 30 min. The one-tenth of the produced cDNA was amplified by PCR using Taq DNA polymerase (Invitrogen) and two reporter sequence-specific primers. The PCR products were fluorescently labeled by primer extension with 6-arboxyfluorescein (6-FAM) 5'-labeled reporter sequence-specific primer (2 min at 95 C, 20 s at 68 C and 10 min at 72 C) and these products were digested with 5U of HpaI (New England Biolabs) for 2h at 37 C. The fragments were purified using Qiaquick PCR columns (Qiagen), analyzed on an ABI 3130xL genetic analyzer (Applied Biosystems) with peak positions identified by using a set of X-rhodamine (ROX)-labeled MapMarker1000 molecular weight standards (BioVentures). The raw capillary electrophoresis data was processed using Attagraph software (Attagene).

| Structure (SMILES) | outcome | AC50 |
| --- | --- | --- |
| N#CCN(CC#N)CCN(CC#N)CC#N | inactive |  |
| CC(O)(P(=O)(O)O)P(=O)(O)O | inactive |  |
| CCCCCCCCCCC1CO1 (stereo not given) |  | 159 µM (active) |
| CC1=C(CC(=O)O)c2cc(F)ccc2/C1=C\c1ccc(S(C)=O)cc1 (stereo not given) | inactive |  |
| CCCCC(CC)COC(=O)CS (stereo not given) | inactive |  |
| Oc1ccc(Cl)cc1C1CCCC1 |  | 43.1 µM (active) |
| COCCCN | inactive |  |
| Sc1nc2ccccc2s1 | inactive |  |
| O=C1NC(=O)[C@@H]2CC=CC[C@H]12 | inactive |  |
| CC(C)CC(=O)CC(C)CC(C)C (stereo not given) | inactive |  |
| O=C(O)c1ccccc1C(=O)O | inactive |  |
| c1ccc(CNc2ncnc3nc[nH]c23)cc1 | inactive |  |
| CN(C)CCC(c1ccc(Cl)cc1)c1ccccn1 (stereo not given) | inactive |  |
| CC1=NN(c2cc(Cl)c(S(=O)(=O)O)cc2Cl)C(=O)C1N=Nc1ccc(S(=O)(=O)O)cc1 (stereo not given) | inactive |  |
| CCCCCCC(O)CCCCCCCCCCC(=O)OC (stereo not given) | inactive |  |
| Cc1ccccc1S(N)(=O)=O | inactive |  |
| CN1CCCC1 | inactive |  |
| CCCOCCC | inactive |  |
| C=C(C)C(=O)OCC1CCCO1 (stereo not given) | inactive |  |
| CC/C=C\CCCCCO | inactive |  |

| Structure (SMILES) | outcome | AC50 |
| --- | --- | --- |
| OCCN(CCO)c1cccc(Cl)c1 | inactive |  |
| CCCCCC1CCCC(=O)O1 (stereo not given) | inactive |  |
| NC(N)=Nc1nc(CSCCC(N)=NS(N)(=O)=O)cs1 | inactive |  |
| O=C(c1ccccc1)c1ccccc1O | inactive |  |
| CCOC(=O)CC(=O)OCC | inactive |  |
| COC(OC)C(C)c1ccccc1 (stereo not given) | inactive |  |
| O=C(Oc1ccccc1)c1ccccc1 | inactive |  |
| O=C(CC(C(=O)OC1CCCCC1)S(=O)(=O)O)OC1CCCCC1 (stereo not given) | inactive |  |
| CCc1cc(C(N)=S)ccn1 | inactive |  |
| CC/C=C/CCO | inactive |  |
| COc1ccc2ccccc2c1 | inactive |  |
| CC/C=C\CCO | inactive |  |
| NC(=O)c1ccc([N+](=O)[O-])cc1Cl | inactive |  |
| COc1c2occc2cc2ccc(=O)oc12 | inactive |  |
| Cc1cc(C)c(S(=O)(=O)O)cc1N=Nc1cc(S(=O)(=O)O)c2ccccc2c1O | inactive |  |
| CCCN[C@H]1CCc2nc(N)sc2C1 | inactive |  |
| O=C(O)c1cc(Cl)cc(Cl)c1O | inactive |  |
| O=C1NC(=O)C2CC=CCC12 (stereo not given) | inactive |  |
| O=[N+]([O-])c1ccc2nc[nH]c2c1 | inactive |  |
| CC1=CCCC(C)(C)C12CCC(C)O2 (stereo not given) | inactive |  |

Reference: PubChem BioAssay (EPA / NIEHS)
